Results filed as inconclusive are left out. Active and inactive are the calls of the source. How the source made its calls, unless noted: active means hit-call score of the fitted dose curve at least 0.9, where 1 is the maximum; inactive means score below 0.9.
Key:
[1] = target: Paired box protein Pax-6 (Homo sapiens) (UniProt P26367); assay: ATG_Pax6_CIS: Attagene CIS-FACTORIAL HepG2 Assay for human Paired Box 6 (PAX6) (AID 2282956); details: HepG2 CIS-FACTORIAL PAX6 reporter transcription, RNA readout; actives raise or lower the signal
Summary of the method: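 Readout: reporter transcript fluorescence after RT-PCR and capillary electrophoresis. Cells: HepG2, transiently transfected with cis-regulated MRTUs. Exposure 24 h. Gain or loss of signal fitted bidirectionally relative to DMSO.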

[2] = ATG_PXRE_CIS: Attagene CIS-FACTORIAL HepG2 Assay for human Pregnane X Receptor Element (PXRE) (AID 2282957); details: HepG2 Attagene CIS-FACTORIAL PXRE reporter, mRNA; actives raise or lower the signal
Summary of the method: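 Endogenous transcription factor activity in HepG2 was gauged through induction of reporter mRNA driven by a cis-regulating promoter element, sampled 24 h post-treatment. Activity was fitted in both directions against DMSO negative control.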

[3] = ATG_PPRE_CIS: Attagene CIS-FACTORIAL HepG2 Assay for human Peroxisome Proliferator-activated Response Element (PPRE) (AID 2282958); details: HepG2 PPRE cis-element reporter, Attagene transcription factor profiling; actives raise or lower the signal
Summary of the method: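 In this cell-based multiplex, a PPRE cis element drives a reporter sequence in transiently transfected HepG2 cells. Following 24 h treatment, labeled cDNA amplicons are sized and quantified by capillary electrophoresis, with DMSO defining baseline.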

[4] = ATG_RORE_CIS: Attagene CIS-FACTORIAL HepG2 Assay for human RAR-related Orphan Receptor Element (RORE) (AID 2282959); details: HepG2 Attagene cis-factorial RORE reporter, mRNA; actives raise or lower the signal
Summary of the method: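 Endogenous factor activity at a cis response element is read as reporter transcript levels in HepG2 cells, 24 h post-dose. Transcripts are quantified by RT-PCR with capillary electrophoresis, and data fitted in both directions against DMSO.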

[5] = ATG_Sox_CIS: Attagene CIS-FACTORIAL HepG2 Assay for human SRY-box transcription factor (SOX) (AID 2282960); details: HepG2 Attagene cis-factorial SOX reporter, mRNA; actives raise or lower the signal
Summary of the method: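 Measures mRNA induction of a SOX1-associated reporter in HepG2 after 24 h dosing. Fluorescently labelled RT-PCR fragments are separated by capillary electrophoresis, and gain or loss relative to DMSO control is fitted.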

[6] = target: Transcription factor Sp1 (Homo sapiens) (UniProt P08047); assay: ATG_Sp1_CIS: Attagene CIS-FACTORIAL HepG2 Assay for human Specificity Protein 1 (Sp1) (AID 2282961); details: HepG2 Sp1 cis-reporter transcription, actives raise or lower the signal
Summary of the method: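 Cells: HepG2, transiently transfected with cis-regulated multiplexed reporters. Exposure: 24 h. Detection: reporter transcripts amplified, fluorescently labeled, restriction-digested and sized by capillary electrophoresis. Analysis: bidirectional fit relative to DMSO.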

[7] = ATG_SREBP_CIS: Attagene CIS-FACTORIAL HepG2 Assay for human Sterol Regulatory Element Binding (SREBP) (AID 2282962); details: HepG2 Attagene cis-factorial SREBP reporter, mRNA; actives raise or lower the signal
Summary of the method: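 Readout: fluorescent reporter-transcript peaks resolved by capillary electrophoresis after RT-PCR. Cells were human HepG2 carrying transfected cis-promoter reporter constructs, dosed for 24 h. Gain or loss of signal was fitted against DMSO controls.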

[8] = ATG_TA_CIS: Attagene CIS-FACTORIAL HepG2 Assay for human TA Basal Promoter (AID 2282964); details: HepG2 Attagene CIS-factorial TA basal promoter reporter; actives raise or lower the signal
Summary of the method: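 Cis-factorial format in HepG2: reporters report endogenous factors, not chimeric Gal4 fusions. After 24 h treatment, reporter transcripts were measured by RT-PCR-capillary electrophoresis fluorescence, analysed bidirectionally versus DMSO.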

[9] = ATG_TCF_b_cat_CIS: Attagene CIS-FACTORIAL HepG2 Assay for human T-Cell-Factor with beta-catenin (TCF/b-cat) (AID 2282965); details: HepG2 TCF/beta-catenin cis-reporter transcription, actives raise or lower the signal
Summary of the method: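 HepG2 cells transiently transfected with multiple cis-promoter-regulated reporter transcription units, so endogenous transcription factor activity is measured. Reporter mRNA read 24 hours after dosing by RT-PCR, fluorescent labelling and capillary electrophoresis; bidirectional fitting against DMSO.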

[10] = ATG_TAL_CIS: Attagene CIS-FACTORIAL HepG2 Assay for human TAL Basal Promoter (AID 2282966); details: HepG2 Attagene cis-factorial TAL promoter reporter; actives raise or lower the signal;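 further: background control endpoint measuring basal TAL promoter reporter mRNA not a specific factor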
Summary of the method: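 Endogenous transcription-factor activity is sensed in HepG2 cells through transfected cis-promoter reporter constructs. After 24 h dosing, reporter transcripts are quantified by RT-PCR and capillary electrophoresis. Gain or loss of signal is fitted relative to DMSO.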

[11] = ATG_TGFb_CIS: Attagene CIS-FACTORIAL HepG2 Assay for human Transforming Growth Factor (TGF) (AID 2282967); details: HepG2 Attagene CIS TGFb reporter, mRNA transcription; actives raise or lower the signal
Summary of the method: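 Multiplexed cis-reporter HepG2 system, 24 h treatment; mRNA induction read by fluorescence after RT-PCR and CE; DMSO negative control, bidirectional curve fitting.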

[12] = ATG_VDRE_CIS: Attagene CIS-FACTORIAL HepG2 Assay for human Vitamin D Receptor Element (VDRE) (AID 2282968); details: HepG2 VDRE cis-reporter transcription, actives raise or lower the signal
Summary of the method: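 Steps: transfect HepG2 with multiple reporter transcription units; dose chemicals 24 h; isolate RNA; RT-PCR; label with 6-FAM primer extension; HpaI digest; capillary electrophoresis. Curves fitted both directions against DMSO.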

[13] = target: Estrogen receptor (Homo sapiens) (UniProt P03372); assay: ATG_ERa_TRANS: Attagene TRANS-FACTORIAL HepG2 Assay for human Estrogen Receptor alpha (ERa) (AID 2282970; active means hit-call score of the fitted dose curve at least 0.9, where 1 is the maximum); details: HepG2 Attagene TRANS ERa GAL4 reporter, mRNA
Summary of the method: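 Transfected HepG2 cells carrying GAL4-UAS-driven reporter units were dosed for 24 hours. Total RNA was reverse-transcribed, reporter sequences PCR-amplified, FAM-labelled, HpaI-digested and resolved by capillary electrophoresis. Increases over DMSO control defined activity.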

[14] = target: X-box-binding protein 1 (Homo sapiens) (UniProt P17861); assay: ATG_Xbp1_CIS: Attagene CIS-FACTORIAL HepG2 Assay for human X-box Binding Protein 1 (XBP1) (AID 2282972); details: HepG2 XBP1 cis-element reporter, Attagene multiplex; actives raise or lower the signal
Summary of the method: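 Read-out: fluorescent reporter mRNA fragments resolved by capillary electrophoresis after RT-PCR. Human HepG2 liver cells carried transfected cis-promoter reporter units and were exposed to chemicals for 24 hours. Gain or loss of signal fitted relative to DMSO baseline.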

[15] = target: Nuclear receptor subfamily 1 group I member 3 (Homo sapiens) (UniProt Q14994); assay: ATG_CAR_TRANS: Attagene TRANS-FACTORIAL HepG2 Assay for human Constitutive Androstane Receptor (CAR) (AID 2282969; active means hit-call score of the fitted dose curve at least 0.9, where 1 is the maximum;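 further: activators raise reporter mRNA above DMSO so AC50 marks induction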); details: HepG2 Attagene TRANS-FACTORIAL CAR reporter
Summary of the method: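 Steps: transient transfection of HepG2 with multiple GAL4-UAS reporter units; 24 h compound incubation; RNA isolation, RT-PCR, 6-FAM primer extension, HpaI digest; capillary electrophoresis. Gain-of-signal relative to DMSO negative control.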

[16] = ATG_GAL4_TRANS: Attagene TRANS-FACTORIAL HepG2 Assay for GAL4 (Internal Marker) (AID 2282976; active means hit-call score of the fitted dose curve at least 0.9, where 1 is the maximum); details: HepG2 Attagene TRANS GAL4 internal marker reporter
Summary of the method: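 Fluorescence from capillary electrophoresis of labelled RT-PCR products quantifies reporter mRNA induction after 24 h dosing of HepG2 cells carrying transfected GAL4-UAS reporter transcription units. Vehicle DMSO serves as baseline.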

[17] = target: Signal transducer and activator of transcription 3 (Homo sapiens) (UniProt P40763); assay: ATG_STAT3_CIS: Attagene CIS-FACTORIAL HepG2 Assay for human Signal Transducer and Activator of Transcription 3 (STAT3) (AID 2282963); details: HepG2, Attagene cis-factorial STAT3 reporter transcription; actives raise or lower the signal
Summary of the method: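 HepG2, MRTU-transfected, 24 h dosing. RNA → RT → PCR → FAM label → HpaI → CE. Bidirectional fit vs DMSO.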

[18] = ATG_M_19_TRANS: Attagene TRANS-FACTORIAL HepG2 Assay for M19 Transcription Factor (Internal Marker) (AID 2282974; active means hit-call score of the fitted dose curve at least 0.9, where 1 is the maximum); details: HepG2 Attagene TRANS-FACTORIAL M19 internal marker reporter
Summary of the method: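 Reporter mRNA induction was measured in transfected HepG2 cells 24 h after dosing. Endpoint fitted upward relative to DMSO and serves as a background control within the multiplexed TRANS panel.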

[19] = target: Estrogen-related receptor gamma (Homo sapiens) (UniProt P62508); assay: ATG_ERRg_TRANS: Attagene TRANS-FACTORIAL HepG2 Assay for human Estrogen-Related Receptor gamma (ERRg) (AID 2282977; active means hit-call score of the fitted dose curve at least 0.9, where 1 is the maximum;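 further: hits increase reporter signal over DMSO so potencies reflect activators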); details: HepG2 Attagene TRANS reporter, ERRg transactivation
Summary of the method: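 Induction of reporter transcripts through a chimeric NR-Gal4 protein is quantified in transfected human HepG2 liver cells after 24 h chemical exposure, using RT-PCR with capillary electrophoresis detection and DMSO as baseline.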

Measured: AC50

Sequence of Estrogen receptor (Homo sapiens) (P03372 whole entry, looked up, the tested form may be a part): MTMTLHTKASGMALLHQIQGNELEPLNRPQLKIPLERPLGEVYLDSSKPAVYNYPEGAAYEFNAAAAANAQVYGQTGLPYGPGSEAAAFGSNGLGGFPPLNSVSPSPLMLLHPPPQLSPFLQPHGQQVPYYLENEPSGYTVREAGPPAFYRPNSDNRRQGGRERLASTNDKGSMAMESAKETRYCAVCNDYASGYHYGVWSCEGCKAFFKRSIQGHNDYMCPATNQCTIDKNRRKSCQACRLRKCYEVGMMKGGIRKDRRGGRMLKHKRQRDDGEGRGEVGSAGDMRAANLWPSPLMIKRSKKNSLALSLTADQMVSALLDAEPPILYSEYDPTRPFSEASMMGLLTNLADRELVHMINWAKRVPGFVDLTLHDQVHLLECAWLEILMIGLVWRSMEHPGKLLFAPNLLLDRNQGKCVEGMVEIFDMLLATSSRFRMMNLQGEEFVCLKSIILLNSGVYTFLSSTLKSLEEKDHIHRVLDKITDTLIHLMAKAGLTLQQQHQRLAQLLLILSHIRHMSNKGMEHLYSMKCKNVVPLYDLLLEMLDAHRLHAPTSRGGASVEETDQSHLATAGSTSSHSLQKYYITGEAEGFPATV
Sequence of Signal transducer and activator of transcription 3 (Homo sapiens) (P40763 whole entry, looked up): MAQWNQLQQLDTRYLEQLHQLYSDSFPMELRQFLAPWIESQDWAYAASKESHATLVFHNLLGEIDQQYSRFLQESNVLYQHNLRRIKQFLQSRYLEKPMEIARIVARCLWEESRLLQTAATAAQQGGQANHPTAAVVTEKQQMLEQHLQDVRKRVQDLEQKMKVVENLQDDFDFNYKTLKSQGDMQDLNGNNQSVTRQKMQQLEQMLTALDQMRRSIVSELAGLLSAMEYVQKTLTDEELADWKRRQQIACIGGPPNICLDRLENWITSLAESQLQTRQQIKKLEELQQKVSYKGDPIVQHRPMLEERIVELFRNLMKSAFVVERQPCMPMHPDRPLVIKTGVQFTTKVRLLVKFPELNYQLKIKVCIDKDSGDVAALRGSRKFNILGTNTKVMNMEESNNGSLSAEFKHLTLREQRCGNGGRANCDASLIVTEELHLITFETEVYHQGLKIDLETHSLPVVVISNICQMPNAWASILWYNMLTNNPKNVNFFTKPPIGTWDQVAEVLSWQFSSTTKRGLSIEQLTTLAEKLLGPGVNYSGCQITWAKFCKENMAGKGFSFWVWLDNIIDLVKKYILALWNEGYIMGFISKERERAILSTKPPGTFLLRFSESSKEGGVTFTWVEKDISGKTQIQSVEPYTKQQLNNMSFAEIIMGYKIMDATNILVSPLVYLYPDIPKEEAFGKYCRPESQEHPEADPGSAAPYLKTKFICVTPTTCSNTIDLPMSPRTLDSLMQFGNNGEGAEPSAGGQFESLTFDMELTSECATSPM
Sequence of Paired box protein Pax-6 (Homo sapiens) (P26367 whole entry, looked up): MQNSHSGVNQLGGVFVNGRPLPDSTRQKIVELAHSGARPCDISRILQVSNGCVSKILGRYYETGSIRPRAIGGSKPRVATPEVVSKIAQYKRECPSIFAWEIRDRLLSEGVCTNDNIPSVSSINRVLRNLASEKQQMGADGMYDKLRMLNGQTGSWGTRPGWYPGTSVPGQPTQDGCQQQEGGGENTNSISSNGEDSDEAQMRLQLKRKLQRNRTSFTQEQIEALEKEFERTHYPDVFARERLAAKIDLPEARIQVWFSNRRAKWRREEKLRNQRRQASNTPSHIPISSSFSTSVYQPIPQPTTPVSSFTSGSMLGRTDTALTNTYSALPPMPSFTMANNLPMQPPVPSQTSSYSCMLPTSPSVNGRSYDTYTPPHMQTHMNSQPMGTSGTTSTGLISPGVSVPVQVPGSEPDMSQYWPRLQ
Sequence of Nuclear receptor subfamily 1 group I member 3 (Homo sapiens) (Q14994 whole entry, looked up, the tested form may be a part): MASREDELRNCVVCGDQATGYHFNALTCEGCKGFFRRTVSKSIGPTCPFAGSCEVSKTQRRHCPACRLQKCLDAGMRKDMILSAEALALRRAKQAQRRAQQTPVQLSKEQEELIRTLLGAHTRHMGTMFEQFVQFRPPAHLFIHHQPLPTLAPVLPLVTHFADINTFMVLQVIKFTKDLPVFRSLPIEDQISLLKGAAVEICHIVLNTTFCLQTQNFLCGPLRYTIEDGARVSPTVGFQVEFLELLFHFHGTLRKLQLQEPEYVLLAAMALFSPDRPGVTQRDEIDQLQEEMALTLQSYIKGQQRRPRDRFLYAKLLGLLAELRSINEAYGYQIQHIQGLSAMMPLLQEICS
Sequence of X-box-binding protein 1 (Homo sapiens) (P17861 whole entry, looked up, the tested form may be a part): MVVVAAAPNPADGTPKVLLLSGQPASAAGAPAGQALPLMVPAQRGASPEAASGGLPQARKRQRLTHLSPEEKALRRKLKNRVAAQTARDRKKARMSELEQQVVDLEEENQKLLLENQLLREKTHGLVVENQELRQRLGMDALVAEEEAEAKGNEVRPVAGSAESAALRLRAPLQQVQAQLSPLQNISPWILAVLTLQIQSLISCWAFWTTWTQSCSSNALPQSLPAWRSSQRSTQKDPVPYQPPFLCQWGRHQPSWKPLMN
Sequence of Transcription factor Sp1 (Homo sapiens) (P08047 whole entry, looked up): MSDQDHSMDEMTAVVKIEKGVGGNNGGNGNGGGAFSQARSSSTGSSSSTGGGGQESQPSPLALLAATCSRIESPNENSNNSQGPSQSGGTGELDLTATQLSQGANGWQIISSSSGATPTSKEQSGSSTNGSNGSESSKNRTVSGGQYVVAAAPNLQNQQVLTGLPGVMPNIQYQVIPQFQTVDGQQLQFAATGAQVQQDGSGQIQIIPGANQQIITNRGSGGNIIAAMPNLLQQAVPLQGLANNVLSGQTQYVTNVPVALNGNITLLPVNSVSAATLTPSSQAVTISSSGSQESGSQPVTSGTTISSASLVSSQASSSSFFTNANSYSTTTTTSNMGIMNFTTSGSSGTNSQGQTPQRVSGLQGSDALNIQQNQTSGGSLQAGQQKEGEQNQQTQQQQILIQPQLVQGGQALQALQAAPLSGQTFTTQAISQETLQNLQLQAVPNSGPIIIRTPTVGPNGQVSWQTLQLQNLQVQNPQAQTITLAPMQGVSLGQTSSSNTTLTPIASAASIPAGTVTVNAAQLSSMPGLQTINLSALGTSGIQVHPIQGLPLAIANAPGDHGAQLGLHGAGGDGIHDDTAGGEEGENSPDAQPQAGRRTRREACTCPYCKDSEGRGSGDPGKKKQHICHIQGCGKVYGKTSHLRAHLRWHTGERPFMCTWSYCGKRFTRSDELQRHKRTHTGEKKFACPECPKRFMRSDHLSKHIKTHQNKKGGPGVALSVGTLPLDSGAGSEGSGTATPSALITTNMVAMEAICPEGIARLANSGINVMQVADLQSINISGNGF
Sequence of Estrogen-related receptor gamma (Homo sapiens) (P62508 whole entry, looked up, the tested form may be a part): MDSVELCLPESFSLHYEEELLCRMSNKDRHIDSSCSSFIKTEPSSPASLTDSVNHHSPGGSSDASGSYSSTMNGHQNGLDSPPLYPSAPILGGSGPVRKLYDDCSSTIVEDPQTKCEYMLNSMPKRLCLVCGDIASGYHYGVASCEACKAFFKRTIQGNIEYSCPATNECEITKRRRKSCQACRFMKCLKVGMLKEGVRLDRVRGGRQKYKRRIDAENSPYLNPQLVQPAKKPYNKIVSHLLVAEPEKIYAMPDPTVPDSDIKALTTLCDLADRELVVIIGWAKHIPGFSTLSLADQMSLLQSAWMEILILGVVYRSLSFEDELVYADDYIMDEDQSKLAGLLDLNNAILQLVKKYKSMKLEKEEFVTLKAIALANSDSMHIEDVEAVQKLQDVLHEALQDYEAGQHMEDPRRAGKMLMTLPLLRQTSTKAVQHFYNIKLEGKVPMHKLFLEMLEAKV

C[C@]12CC[C@H]3[C@@H](CCC4=CC(=O)CC[C@@]43C)[C@@H]1CC[C@@H]2C(=O)CO
inactive: [3] | [4] | [5] | [6] | [7] | [10] | [11] | [14]
active: [1] 100 µM | [2] 1.7 µM | [8] 61 µM | [9] 100 µM | [12] 5.34 µM | [13] 1.78 µM

O=C[C@H](O)[C@H](O)[C@H](O)CO
inactive: [1] | [2] | [3] | [4] | [5] | [6] | [7] | [8] | [9] | [10] | [11] | [15] | [14] | [16]

CC(=O)C(=O)O
inactive: [1] | [2] | [3] | [4] | [5] | [6] | [7] | [17] | [9] | [10] | [11] | [12] | [14] | [16]

COc1ccnc(CS(=O)c2nc3cc(OC(F)F)ccc3[nH]2)c1OC (centres undefined)
inactive: [1] | [3] | [4] | [5] | [6] | [7] | [9] | [10] | [11] | [14]
active: [2] 8.07 µM

CCC(C)(O)CCC=C(C)C (centres undefined)
inactive: [1] | [2] | [3] | [5] | [6] | [7] | [17] | [8] | [9] | [10] | [11] | [12] | [14]

CCN(CC)c1ccc2c(-c3ccccc3C(=O)O)c3ccc(=[N+](CC)CC)cc-3oc2c1
inactive: [3] | [4] | [17] | [8] | [10] | [11] | [18] | [16]
active: [1] 149 µM | [2] 0.882 µM | [7] 26.9 µM | [9] 30.8 µM | [12] 33.5 µM | [14] 100 µM

Clc1sc(Cl)c(Cl)c1Cl
inactive: [1] | [2] | [3] | [4] | [6] | [7] | [8] | [9] | [10] | [11] | [12] | [15] | [13] | [14] | [18] | [16]

c1ccc2[nH]ccc2c1
active: [2] 29.9 µM
inactive: [1] | [3] | [4] | [6] | [7] | [17] | [8] | [9] | [11] | [12] | [14] | [16]

O=C(O)c1cccc([N+](=O)[O-])c1
inactive: [1] | [2] | [3] | [4] | [6] | [7] | [17] | [8] | [9] | [10] | [11] | [14] | [16]

CCc1c(C)cc(N)c(CC)c1N
active: [2] 64.5 µM
inactive: [1] | [3] | [5] | [6] | [7] | [17] | [8] | [9] | [11] | [12] | [15] | [13] | [14] | [18] | [16] | [19]

Reference: PubChem BioAssay (EPA / NIEHS)
